Data on 30 molecules can be found in ChEMBL document CHEMBL3988442, “University of Dundee, Small-Polar-MMV Screening Library” (2021).

For this assay, the target named is T1, Methionyl-tRNA synthetase, putative (Leishmania donovani (strain BPK282A1)) (UniProt E9BF75).
T1 sequence (whole entry): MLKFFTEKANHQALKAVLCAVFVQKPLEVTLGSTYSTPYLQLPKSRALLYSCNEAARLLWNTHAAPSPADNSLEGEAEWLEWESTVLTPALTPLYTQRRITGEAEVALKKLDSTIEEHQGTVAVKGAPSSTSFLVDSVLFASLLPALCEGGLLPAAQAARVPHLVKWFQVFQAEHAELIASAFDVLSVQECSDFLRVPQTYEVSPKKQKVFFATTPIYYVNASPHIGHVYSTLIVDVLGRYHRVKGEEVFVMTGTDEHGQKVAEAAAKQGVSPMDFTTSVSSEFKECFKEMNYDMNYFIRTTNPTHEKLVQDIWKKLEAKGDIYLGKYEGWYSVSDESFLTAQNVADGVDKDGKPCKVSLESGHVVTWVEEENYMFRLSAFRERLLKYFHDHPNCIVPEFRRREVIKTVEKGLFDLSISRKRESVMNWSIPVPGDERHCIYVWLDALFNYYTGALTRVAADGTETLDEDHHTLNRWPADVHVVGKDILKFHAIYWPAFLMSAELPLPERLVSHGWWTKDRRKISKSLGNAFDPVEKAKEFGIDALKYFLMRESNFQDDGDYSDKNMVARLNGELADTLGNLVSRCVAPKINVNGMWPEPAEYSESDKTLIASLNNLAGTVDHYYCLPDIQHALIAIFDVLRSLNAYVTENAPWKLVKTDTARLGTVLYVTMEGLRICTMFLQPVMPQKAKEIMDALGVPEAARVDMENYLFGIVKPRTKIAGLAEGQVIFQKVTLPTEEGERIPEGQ
Briefly: Leishmania donovani Methionine tRNA synthetase (LdMetRS):v7. Dose response assay. The format is functional. More on the design: conc 80 nM, time 150 minutes.

`CS(=O)(=O)N1CCN(c2ccc3ccc(C(=O)NCCc4ccccc4)cn23)CC1`: the PXC50 was determined as 5.02 (BOTTOM 2.353808238, HILLSLOPE 2.745183605, MAX_EFFECT 51.67464115, TOP 50.17202443) and 4.82 (BOTTOM 6.057044372, HILLSLOPE 2.135645997, MAX_EFFECT 57.03839122, TOP 56.72145826).

`CN(C(=O)c1ccc2ccc(N3CCN(S(C)(=O)=O)CC3)n2c1)C1CCCC1`: the PXC50 reads like this: (BOTTOM 0.289643944, HILLSLOPE 2.293493597, MAX_EFFECT 58.37320574, TOP 59.73308371) 5.01; (BOTTOM 8.176661161, HILLSLOPE 2.054643886, MAX_EFFECT 62.15722121, TOP 64.55497205) 4.82.

With `N[C@@H]1CCOc2c(Cl)cc(Cl)cc21`, the PXC50 is under 2.7 (MAX_EFFECT 3.676470588) and under 2.7 (MAX_EFFECT 16.70480549).

For the molecule `NC(=O)c1ccc(Cl)cc1Cl`, the PXC50 is, setting by setting: (MAX_EFFECT 4.967602592) under 3; (MAX_EFFECT 16.92015209) under 3.

Consider `OC1CCc2cc(Cl)cc(Cl)c21` (stereo not given), for which the PXC50 reads like this: (MAX_EFFECT 6.26349892) under 3; (MAX_EFFECT 9.69581749) under 3.

For the molecule `O=C1CN(c2nc(-c3cccnc3)nc3sc4c(c23)CCCC4)CCN1`, the PXC50 (MAX_EFFECT 24.0) is under 4 and the PXC50 (MAX_EFFECT 26.98412698) is under 4.

Regarding `CCN1CCN(c2nc(-c3cccc(OC)c3)cc(C(F)(F)F)n2)CC1`, the PXC50 was under 4 (MAX_EFFECT 17.85714286) and under 4 (MAX_EFFECT 18.43434343).

`Cc1nc(N2CCC(NS(C)(=O)=O)CC2)c2c(-c3cccs3)csc2n1`: the PXC50 is, setting by setting: (MAX_EFFECT 36.61616162) under 4; (MAX_EFFECT 37.24489796) under 4.

As to `CC1CCc2c(Cl)cc(Cl)c(O)c2N1` (stereo not given), the PXC50 (MAX_EFFECT 23.76425856) is under 3 and the PXC50 (MAX_EFFECT 24.40604752) was under 3.

In the case of `O=C(c1ccccc1)C1CCN(c2cncc(-n3cccn3)n2)CC1`, the PXC50 reads like this: (MAX_EFFECT 17.57719715) under 4; (MAX_EFFECT 27.64084507) under 4.

With `CCCN(CCOC)c1nc(C)nc2sccc12`, the PXC50 is under 4 (MAX_EFFECT 12.79373368) and under 4 (MAX_EFFECT 15.14360313).

Molecule `Cc1noc(CCNC(=O)c2ccc3ccc(N4CCN(S(C)(=O)=O)CC4)n3c2)n1` returned a PXC50 (BOTTOM 5.724020306, HILLSLOPE 2.592848239, MAX_EFFECT 58.13528336, TOP 58.43223286) of 4.74 and a PXC50 (BOTTOM -1.848364429, HILLSLOPE 1.849781613, MAX_EFFECT 52.63157895, TOP 54.86189083) of 4.91.

For `CC(C)C[C@H](N)COc1ccccc1-c1ccn(C)n1`, the PXC50 by setting is: (MAX_EFFECT 7.660455487) under 4; (MAX_EFFECT 10.87420043) under 4.

Regarding `N[C@H](COc1cccc(F)c1Oc1ccc(Cl)cc1)C1CCOCC1`, the PXC50 reads like this: (MAX_EFFECT 9.316770186) under 4; (MAX_EFFECT 10.44776119) under 4.

Molecule `Cn1cc(CN2CCC(F)(F)C3(CCN(c4ncccn4)C3)C2)cn1` (stereo not given) displayed a PXC50 (MAX_EFFECT -0.938967136) of under 4 and a PXC50 (MAX_EFFECT -2.777777778) of under 4.

`CCN(CC)C(=O)CN(C)c1nc(C)nc2sc(-c3ccccc3)cc12` yielded a PXC50 (MAX_EFFECT 23.46666667) of under 4 and a PXC50 (MAX_EFFECT 30.15873016) of under 4.

Take `O=C1CC[C@@H](COc2cccc(F)c2Oc2ccc(Cl)cc2)N1`: the PXC50 by setting is: (MAX_EFFECT 7.462686567) under 4; (MAX_EFFECT 9.316770186) under 4.

On to `CS(=O)(=O)N1CCN(c2ccc3ccc(C(=O)NCC4(CO)CCCC4)cn23)CC1`, for which the PXC50 runs as follows: (MAX_EFFECT 45.93301435) under 4; (MAX_EFFECT 48.99451554) under 4.

Consider `Clc1ccccc1CN1CCc2nc(Nc3ccccc3)ncc2C1`, for which the PXC50 is, setting by setting: (MAX_EFFECT 23.92344498) under 4; (MAX_EFFECT 25.2285192) under 4.

For the molecule `COCCNc1nc(-c2ccc(C)cc2)cc(C(F)(F)F)n1`, the PXC50 by setting is: (MAX_EFFECT 7.978723404) under 4; (MAX_EFFECT 8.29015544) under 4.

Turning to `CS(=O)(=O)N1CCN(c2ccc3ccc(C(=O)NC4CCN(c5ncccn5)CC4)cn23)CC1`, the PXC50 runs as follows: (BOTTOM 1.498519447, HILLSLOPE 2.25926472, MAX_EFFECT 69.85645933, TOP 69.17206782) 4.97; (BOTTOM 9.613017987, HILLSLOPE 3.179249655, MAX_EFFECT 74.58866545, TOP 74.15419217) 4.86.

Take `Cc1ccc(N2CCC3(CN(Cc4cccs4)CCC3(F)F)C2)nn1` (stereo not given): the PXC50 is, setting by setting: (MAX_EFFECT 4.988662132) under 4; (MAX_EFFECT 10.8411215) under 4.

As to `CC(=O)N[C@H](COc1cccc(F)c1Oc1ccc(Cl)cc1)CC(C)C`, the PXC50 was under 4 (MAX_EFFECT 3.105590062) and under 4 (MAX_EFFECT 4.051172708).

`CS(=O)(=O)N1CCN(c2ccc3ccc(C(=O)N4CCCCO4)cn23)CC1`: the PXC50 is, setting by setting: (BOTTOM 3.408302262, HILLSLOPE 2.699207266, MAX_EFFECT 56.14035088, TOP 100.0) 4.33; (BOTTOM -1.088314762, HILLSLOPE 0.901802249, MAX_EFFECT 54.6875, TOP 100.0) 4.49.

For the molecule `COc1ccc(-c2cc(C(F)(F)F)nc(N3CCN(C)CC3)n2)cc1`, the PXC50 is, setting by setting: (MAX_EFFECT 16.41414141) under 4; (MAX_EFFECT 20.40816327) under 4.

For the molecule `Nc1noc2ccc(-c3cnc4ccc(NCC5CCCO5)nn34)cc12` (stereo not given), the PXC50 is under 4 (MAX_EFFECT 19.33842239) and under 4 (MAX_EFFECT 25.0).

On to `Cc1nc(NCCCNS(C)(=O)=O)c2c3c(sc2n1)CCC3`, for which the PXC50 by setting is: (MAX_EFFECT 6.914893617) under 4; (MAX_EFFECT 9.844559585) under 4.

For `Cc1nc(N2CCC(C(O)CC(C)C)CC2)c2ccsc2n1` (stereo not given), the PXC50 reads like this: (MAX_EFFECT 3.626943005) under 4; (MAX_EFFECT 4.255319149) under 4.

Take `Cc1ccc(-c2cc(C(F)(F)F)nc(NCCN(C)C)n2)cc1`: the PXC50 runs as follows: (MAX_EFFECT 8.163265306) under 4; (MAX_EFFECT 8.333333333) under 4.

For the molecule `CC(C)C[C@H](N)COc1ccccc1C(=O)c1ccccc1`, the PXC50 reads like this: (MAX_EFFECT 1.863354037) under 4; (MAX_EFFECT -0.213219616) under 4.
